High-throughput results: PubChem, several laboratories
HSF1 inhib: HSF1 inhibition. activity change, negative = inhibition, % at 7.5 µM (by protocol). 300,000 compounds, 0.77% hits. NIH3T3-HGL HSE-luciferase, MG132-induced, luminescence 8 h; active compounds read low;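 active means more than half of replicate wells show activity change below -50%, luminescence cut by over half; inconclusive means some wells, but at most half, below -50%; inactive means no replicate well below -50%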;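 further: luciferase reports HSF-1 transcriptional activity via heat shock element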
DAX1 inh: inhibitors of human orphan nuclear receptor DAX1 (NR0B1) | inhibition, % at 6.75 µM | 340,000 compounds, 0.99% hits | HEK293 Gal4-DAX1 luciferase reporter, luminescence | AID 504766 | P51843;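 active means inhibition above the mean over all tested compounds plus 3 SD, cut at about 4.2% in these data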;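 further: inhibition shows as a rise in luminescence from relieved DAX1 repression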
Target sequence (P51843 207-470 limits assumed): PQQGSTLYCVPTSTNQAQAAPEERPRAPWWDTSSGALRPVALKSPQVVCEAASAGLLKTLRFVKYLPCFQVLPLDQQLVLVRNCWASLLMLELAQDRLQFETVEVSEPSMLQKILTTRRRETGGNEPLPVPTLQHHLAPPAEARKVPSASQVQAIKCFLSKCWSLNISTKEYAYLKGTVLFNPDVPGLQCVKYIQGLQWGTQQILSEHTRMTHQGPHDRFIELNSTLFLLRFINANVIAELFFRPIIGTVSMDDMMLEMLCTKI
AHR act: activators of human aryl hydrocarbon receptor | AHR-responsive luciferase reporter cells, luminescence | AID 2796 | P35869 | activation, % at 5 µM | 320,000 compounds, 2.5% hits; in the data active means activation above about 47%
FXN GAA850 act: frataxin GAA850 promoter activation | HEK293 lucGAA850 FXN promoter luciferase reporter, 24 h; percent of 10 µM SAHA response | activation, % at 6 µM | 360,000 compounds, 0.56% hits | AID 540364;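 active means activation above the average of all compounds screened plus 3 SD, cutoff fixed separately per campaign, cut at about 7.5% in these data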
HSP90 inh: inhibitors of HSP90 luciferase refolding in rabbit reticulocyte lysate; luciferase refolding luminescence, 3 h; inhibition, % at 5.6 µM; 290,000 compounds, 0.91% hits; AID 1789;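 active means inhibition above the screen-wide mean plus 3 SD, computed separately per campaign, cut at about 16% in these data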;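 further: inhibitors lower the luminescence because luciferase stays unfolded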
HSF1 activator: increases HSF-1 driven luciferase reporter signal | activation, % at 9 µM | NIH3T3-HGL HSF-1 luciferase reporter, MG132, 8 h; 100% = twice DMSO control signal | 300,000 compounds, 1.7% hits | AID 504408;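 active means mean replicate activation of at least 50% with a set share of replicates each reaching 50%; inconclusive means only one of those two conditions met; inactive means mean below 50% and too few replicates reaching it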
GAA30 FXN cntr: GAA30 FXN promoter activation counter-screen | shares compounds with FXN GAA850 act | HEK293 lucGAA30 FXN promoter luciferase, 24 h; DMSO = 0%, 5 µM ipriflavone = 100% | activation, % at 6 µM | 1,900 compounds, 66% hits;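 active means mean activation above the mean of solvent-only control wells plus 3 SD, cut at about 22% in these data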;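 further: counterscreen of GAA850 promoter hits where activity marks nonselective or luminescence artifacts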
GAA850 confirm: confirmation of GAA850 frataxin (FXN) promoter activators. shares compounds with FXN GAA850 act. HEK293 lucGAA850 FXN promoter luciferase reporter, 24 h; 100% = activation by SAHA. activation, % at 6 µM. 1,900 compounds, 86% hits. AID 588351;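 active means mean activation above a set limit taken from the primary screen, cut at about 8% in these data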
Numbers stand for hits; 0 = inactive; ? = inconclusive; - = no result shown. An excerpt weighted towards active compounds, which were near 5.9% of everything screened.

SMILES	HSF1 inhib	DAX1 inh	AHR act	FXN GAA850 act	HSP90 inh	HSF1 activator	GAA30 FXN cntr	GAA850 confirm
O=C(Cn1cnc2ccccc2c1=O)c1ccc2c(c1)OCCO2	0	0	0	0	0	0	-	-
COC(=O)/C=c1/sc2nc3ccccc3n2c1=O	0	0	0	0	0	0	-	-
COc1ccc(C(=O)Nc2nc3ccccc3s2)cc1OC	0	0	0	11	0	71	116	29
COc1ccccc1C(=O)Nc1nsc(-c2ccccc2)n1	0	0	0	9.3	0	0	104	31
Cc1ccc(NC(=O)C[n+]2cc(-c3ccccc3)n3c2CCC3)cc1	0	-	0	0	0	0	-	-
Cc1nnc(Cl)c2nn(-c3ccccc3F)c(C)c12	0	0	0	13	0	0	0	0
O=C1OC(c2cccs2)=N/C1=C\c1ccc(-c2cccc(Cl)c2)o1	0	0	0	0	0	0	-	-
NC(=O)N/N=C\c1cc(Br)ccc1O	0	0	0	0	0	0	-	-
COc1ccc(C(=S)N2CCCCC2)cc1Br	0	0	0	0	0	0	-	-
CCn1c(C)cc(/C=C2/SC(=S)N(CC(=O)O)C2=O)c1C	?	0	0	0	0	0	-	-
N#Cc1ccccc1OCc1nnc(-c2ccccc2Br)o1	0	0	0	8.8	0	83	102	41
Cc1csc(=NC(=O)c2ccccc2)n1Cc1ccco1	0	0	0	0	0	0	-	-
CCOc1ccccc1NC(=O)COC(=O)c1ccc2ccccc2n1	-	0	0	0	-	-	-	-
COc1ccc(-c2ccc(=O)n(Cc3c(F)cccc3Cl)n2)cc1	0	0	0	8.0	0	0	43	22
N#CC1=C(N)NC(SCc2ccccc2)=C(C#N)C12CCCCC2	0	0	0	0	0	0	-	-
CC(=O)c1ccc2c3c(cccc13)C(=O)N(CCc1ccccc1)C2=O	0	0	72	7.8	0	0	112	45
COc1ccc([C@H]2N[C@]3(CCCN(Cc4ccc(Br)cc4)C3=O)[C@H]3C(=O)N(Cc4ccccc4)C(=O)[C@@H]23)cc1	-	0	-	0	-	-	-	-
COc1ccc(-c2nc3ccccc3s2)cc1NC(C)=O	0	0	57	8.4	0	0	124	40
O=C(NCc1cccs1)c1cc(-c2ccc(O)cc2)on1	0	5.7	0	8.9	0	0	103	32
Fc1ccc(Nc2nc(N3CCOCC3)c3ccccc3n2)cc1	0	0	0	0	-	0	-	-
CC(=O)N1CCC(=NNC(=O)c2cccs2)CC1	0	5.3	0	8.7	0	55	0	0
O=C(Nc1ccc(NC(=O)C2CC2)cn1)c1ccccc1Cl	0	0	0	0	0	0	-	-
C=CCN(C(=O)c1oc2c(Cl)cc(C)cc2c1C)C1CCS(=O)(=O)C1 (stereo not given)	0	0	0	8.1	0	0	102	40
CN(CC(=O)Nc1c(Cl)cccc1Cl)C(=O)c1ccccc1Cc1ccccc1	0	0	0	0	-	0	-	-
COc1ccc(-c2ccc(=O)n(Cc3cccc([N+](=O)[O-])c3)n2)cc1	0	0	0	0	0	0	-	-
SMILES	HSF1 inhib	DAX1 inh	AHR act	FXN GAA850 act	HSP90 inh	HSF1 activator	GAA30 FXN cntr	GAA850 confirm
CN(Cc1cccnc1)C(=O)c1cc(S(=O)(=O)Nc2ccccc2F)ccc1Cl	-	0	-	0	-	-	-	-
Cc1ccc(C)c(NC(=O)CN(C)C(=O)Cn2c(=O)oc3ccccc32)c1	0	0	0	0	-	0	-	-
CCOC(=O)CS(=O)(=O)c1nc(-c2ccccc2)cc(C(F)(F)F)n1	0	0	0	11	0	137	0	0
C/C(CC(=O)Nc1ccc(Cl)cc1Cl)=N\NC(=O)C(=O)NCCO	0	0	0	0	0	0	-	-
O=C(CCC(=O)OCC(=O)c1ccc(C(F)(F)F)cc1)OCC(=O)c1ccc(C(F)(F)F)cc1	0	-	0	0	0	0	-	-
COc1cc(/C=N/NC(=O)c2sc(N)c(C#N)c2C)ccc1O	0	0	0	11	0	0	0	44
C=CCSc1nc(N)c(C#N)c(-c2ccccc2)c1C#N	0	0	0	11	0	0	0	17
CCCc1c(C(=O)NNc2cc(C(F)(F)F)ccc2Cl)cnn1-c1ccccc1	0	0	0	0	0	0	-	-
Cc1ccc(C(=O)Nc2ccccc2N2CCOCC2)cc1S(=O)(=O)N1CCOCC1	-	0	0	0	-	-	-	-
O=C(NCCN1CCOCC1)c1cc(-c2ccccc2)on1	0	0	0	17	0	0	99	42
COC(=O)c1cccc(NC(=O)c2ccc3c(c2)C(=O)N(CC2CCCO2)C3=O)c1 (stereo not given)	0	0	0	0	0	0	-	-
COc1ccc(-c2cc(C(=O)N/N=C/c3ccc(OC)c(COCC(F)(F)C(F)F)c3)c3ccccc3n2)c(OC)c1	0	0	0	0	0	0	-	-
O=C(NCCN1CCOCC1)c1cc(-c2cccs2)on1	0	0	62	17	0	0	116	55
O=C(CCCN1C(=O)c2ccccc2C1=O)Nc1c(C(=O)C2CC2)oc2ccccc12	0	0	0	17	0	0	28	8.6
COc1cc(OC)c(OC)cc1/C=N/Nc1ncnc2c1[nH]c1ccccc12	0	0	0	7.9	0	0	0	18
COc1ccc(-c2nc(NCCN(C)C)nc3ccsc23)c(C)c1	-	-	-	0	-	-	-	-
COc1cc2nc(N3CCN(c4cc(C)ccc4C)CC3)nc(N)c2cc1OC	0	0	0	0	0	0	-	-
O=C(NCCN1CCOCC1)c1cc2sccc2n1Cc1ccc(F)cc1	0	0	0	8.8	0	0	0	8.3
Cc1cccc(C)c1Nc1nnc(SCc2nc3ccccc3s2)s1	0	0	0	8.6	0	0	121	43
O=C(/C=C/c1ccc(F)cc1)c1cc(Br)ccc1O	0	0	0	0	0	0	-	-
Cc1cccc2nc(COc3ccc4ccccc4c3Br)cn12	0	6.5	0	12	0	0	134	48
Nc1c(C(=O)c2ccccc2)oc2ccc([N+](=O)[O-])cc12	0	0	0	8.3	0	0	99	35
Cc1ccc(O)c(NC(=O)c2cc(-c3cccs3)on2)c1	0	0	0	9.9	0	75	87	47
Cc1ccc(CS(=O)Cc2ccc(C(=O)NCc3ccccc3Br)o2)cc1 (stereo not given)	0	0	0	0	0	0	-	-
CCCn1cnc2c(cnn2-c2ccc(F)cc2)c1=O	0	0	0	10.0	0	0	59	18
CCC(C)C(=O)OCC1(c2ccc(C)cc2OC(=O)C(C)C)CO1 (stereo not given)	0	0	0	0	-	0	-	-
